Experimental data from the supplement of paper PMC10849652.
The full data set covers some 8,800 targets. This sample favours those with a hit. About 0.5% of all pairs of compound and target were hits. A number with no mark means an inactive call.

How the values were obtained:
Experiment in all cases: log2 fold change, soluble protein after heating vs DMSO (PISA); higher = thermal stabilisation; K562 lysate, 10 uM; active = over 0.2 and 3.5 SD of the protein, either way, in both replicates (recomputed)
nilotinib = compound: Cc1cn(-c2cc(NC(=O)c3ccc(C)c(Nc4nccc(-c5cccnc5)n4)c3)cc(C(F)(F)F)c2)cn1 [nilotinib]
In short: (§1)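 Following dounce homogenisation of K562 pellets in PBS pH 7.4 with 1 mM MgCl2, crude extract at 1 mg/mL protein was incubated for 30 min with 10 μM compound. Aliquots were then heated for 3 min over 48°C-58°C and pooled, NP-40 was added to 0.5% at 4°C, and soluble protein was recovered as the supernatant at 21,000xg for 90 min. Channel-sum-equalised TMTpro 16plex LC-MS/MS quantified this protein. Each value, from duplicates, is a log-two fold change in thermal stability relative to solvent controls.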

[1] = compound: Cc1nc(Nc2n[nH]c3c2CN(C(=O)N[C@H](CN(C)C)c2ccccc2)C3(C)C)c2sccc2n1
In short: as §1

dasatinib = compound: Cc1nc(Nc2ncc(C(=O)Nc3c(C)cccc3Cl)s2)cc(N2CCN(CCO)CC2)n1 [dasatinib]
In short: as §1

[2] = compound: Cc1ncc(-c2ccnc(Nc3ccc(S(C)(=O)=O)cc3)n2)n1C(C)C
In short: as §1

[3] = compound: Cn1cc(-c2ccc3c(c2)CCN3C(=O)Cc2cccc(C(F)(F)F)c2)c2c(N)ncnc21
In short: as §1

quisinostat = compound: Cn1cc(CNCC2CCN(c3ncc(C(=O)NO)cn3)CC2)c2ccccc21 [quisinostat]
In short: as §1

tipifarnib = compound: Cn1cncc1[C@@](N)(c1ccc(Cl)cc1)c1ccc2c(c1)c(-c1cccc(Cl)c1)cc(=O)n2C [tipifarnib]
In short: as §1

[4] = compound: NC(=O)Nc1cc(-c2cccc(F)c2)sc1C(=O)N[C@H]1CCCNC1
In short: as §1

[5] = compound: NC(=O)c1cnc(N[C@@H]2CCCC[C@@H]2N)nc1Nc1cccc(-n2nccn2)c1
In short: as §1

[6] = compound: NC1(c2ccc(-c3nc4ccn5c(=O)[nH]nc5c4cc3-c3ccccc3)cc2)CCC1
In short: as §1

UniProt O60762, sequence (O60762 whole entry, looked up): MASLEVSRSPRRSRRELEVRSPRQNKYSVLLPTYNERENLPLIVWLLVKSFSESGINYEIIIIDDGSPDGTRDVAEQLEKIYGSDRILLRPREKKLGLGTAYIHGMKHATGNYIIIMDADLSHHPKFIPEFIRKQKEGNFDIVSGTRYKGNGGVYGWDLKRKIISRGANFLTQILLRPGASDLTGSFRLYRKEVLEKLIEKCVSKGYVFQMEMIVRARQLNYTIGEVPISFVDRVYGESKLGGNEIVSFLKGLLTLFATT
UniProt P17661, sequence (P17661 whole entry, looked up): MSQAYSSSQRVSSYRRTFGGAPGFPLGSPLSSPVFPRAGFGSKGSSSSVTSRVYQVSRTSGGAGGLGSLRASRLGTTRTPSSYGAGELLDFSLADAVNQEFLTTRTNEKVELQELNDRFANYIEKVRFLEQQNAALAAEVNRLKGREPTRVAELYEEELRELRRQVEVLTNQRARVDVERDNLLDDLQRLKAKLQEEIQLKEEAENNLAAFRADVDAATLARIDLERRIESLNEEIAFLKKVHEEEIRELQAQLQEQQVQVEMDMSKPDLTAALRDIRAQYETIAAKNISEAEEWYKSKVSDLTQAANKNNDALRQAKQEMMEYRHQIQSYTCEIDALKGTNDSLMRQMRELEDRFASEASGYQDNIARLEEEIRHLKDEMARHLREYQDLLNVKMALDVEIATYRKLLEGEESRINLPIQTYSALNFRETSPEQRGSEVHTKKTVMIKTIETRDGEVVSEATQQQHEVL
UniProt P06732, sequence (P06732 whole entry, looked up): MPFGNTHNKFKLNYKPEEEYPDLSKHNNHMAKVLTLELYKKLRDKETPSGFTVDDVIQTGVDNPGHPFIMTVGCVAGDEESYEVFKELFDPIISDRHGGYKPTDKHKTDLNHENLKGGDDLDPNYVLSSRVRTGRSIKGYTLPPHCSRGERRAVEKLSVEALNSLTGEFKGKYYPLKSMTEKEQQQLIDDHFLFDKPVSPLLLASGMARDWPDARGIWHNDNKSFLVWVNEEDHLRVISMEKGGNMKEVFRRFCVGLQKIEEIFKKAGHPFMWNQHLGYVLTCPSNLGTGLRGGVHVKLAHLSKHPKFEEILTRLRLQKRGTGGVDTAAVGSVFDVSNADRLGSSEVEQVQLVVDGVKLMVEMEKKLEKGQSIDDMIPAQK
UniProt P04080, sequence (P04080 whole entry, looked up): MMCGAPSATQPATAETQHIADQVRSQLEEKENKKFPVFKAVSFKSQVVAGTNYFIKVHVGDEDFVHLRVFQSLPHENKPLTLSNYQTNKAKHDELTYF
UniProt P48729, sequence (P48729 whole entry, looked up): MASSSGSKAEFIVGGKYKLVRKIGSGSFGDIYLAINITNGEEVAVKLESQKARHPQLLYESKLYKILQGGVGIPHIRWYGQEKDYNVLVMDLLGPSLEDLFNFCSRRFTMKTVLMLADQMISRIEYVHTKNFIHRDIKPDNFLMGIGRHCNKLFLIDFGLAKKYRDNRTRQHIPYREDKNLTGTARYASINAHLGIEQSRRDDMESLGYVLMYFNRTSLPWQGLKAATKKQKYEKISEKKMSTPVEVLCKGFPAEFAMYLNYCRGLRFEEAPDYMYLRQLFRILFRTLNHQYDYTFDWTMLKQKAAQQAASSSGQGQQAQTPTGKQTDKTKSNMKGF
UniProt Q8IWF6, sequence (Q8IWF6 whole entry, looked up): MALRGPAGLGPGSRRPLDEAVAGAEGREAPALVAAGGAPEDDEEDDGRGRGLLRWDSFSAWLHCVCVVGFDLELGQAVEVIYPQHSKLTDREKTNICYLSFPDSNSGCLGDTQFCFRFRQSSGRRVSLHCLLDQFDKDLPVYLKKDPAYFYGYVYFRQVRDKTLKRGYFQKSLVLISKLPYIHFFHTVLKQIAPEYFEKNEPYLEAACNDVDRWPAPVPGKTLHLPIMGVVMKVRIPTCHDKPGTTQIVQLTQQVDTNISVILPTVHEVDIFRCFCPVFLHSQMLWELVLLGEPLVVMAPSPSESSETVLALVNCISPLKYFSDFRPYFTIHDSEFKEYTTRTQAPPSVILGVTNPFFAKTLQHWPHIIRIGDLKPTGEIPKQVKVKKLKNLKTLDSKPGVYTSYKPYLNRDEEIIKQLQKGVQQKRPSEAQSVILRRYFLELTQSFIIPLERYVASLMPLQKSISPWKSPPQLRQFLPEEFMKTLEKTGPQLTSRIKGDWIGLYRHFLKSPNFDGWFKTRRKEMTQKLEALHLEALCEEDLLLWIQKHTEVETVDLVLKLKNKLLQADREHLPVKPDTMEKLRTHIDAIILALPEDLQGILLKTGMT
UniProt Q99704, sequence (Q99704 whole entry, looked up): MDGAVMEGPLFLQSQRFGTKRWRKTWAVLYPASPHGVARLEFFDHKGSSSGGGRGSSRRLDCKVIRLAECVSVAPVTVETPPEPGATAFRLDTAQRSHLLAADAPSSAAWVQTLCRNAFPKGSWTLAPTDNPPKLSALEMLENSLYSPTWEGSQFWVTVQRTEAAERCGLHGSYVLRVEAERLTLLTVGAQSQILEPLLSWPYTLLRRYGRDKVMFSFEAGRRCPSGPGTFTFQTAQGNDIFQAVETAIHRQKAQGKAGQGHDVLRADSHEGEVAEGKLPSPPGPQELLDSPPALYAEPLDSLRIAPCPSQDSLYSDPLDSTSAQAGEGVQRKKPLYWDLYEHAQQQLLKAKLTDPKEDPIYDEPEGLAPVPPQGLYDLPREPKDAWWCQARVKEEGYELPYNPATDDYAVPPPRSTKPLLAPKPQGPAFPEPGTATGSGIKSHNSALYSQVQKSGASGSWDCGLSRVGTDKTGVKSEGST
UniProt Q13616, sequence (Q13616 whole entry, looked up): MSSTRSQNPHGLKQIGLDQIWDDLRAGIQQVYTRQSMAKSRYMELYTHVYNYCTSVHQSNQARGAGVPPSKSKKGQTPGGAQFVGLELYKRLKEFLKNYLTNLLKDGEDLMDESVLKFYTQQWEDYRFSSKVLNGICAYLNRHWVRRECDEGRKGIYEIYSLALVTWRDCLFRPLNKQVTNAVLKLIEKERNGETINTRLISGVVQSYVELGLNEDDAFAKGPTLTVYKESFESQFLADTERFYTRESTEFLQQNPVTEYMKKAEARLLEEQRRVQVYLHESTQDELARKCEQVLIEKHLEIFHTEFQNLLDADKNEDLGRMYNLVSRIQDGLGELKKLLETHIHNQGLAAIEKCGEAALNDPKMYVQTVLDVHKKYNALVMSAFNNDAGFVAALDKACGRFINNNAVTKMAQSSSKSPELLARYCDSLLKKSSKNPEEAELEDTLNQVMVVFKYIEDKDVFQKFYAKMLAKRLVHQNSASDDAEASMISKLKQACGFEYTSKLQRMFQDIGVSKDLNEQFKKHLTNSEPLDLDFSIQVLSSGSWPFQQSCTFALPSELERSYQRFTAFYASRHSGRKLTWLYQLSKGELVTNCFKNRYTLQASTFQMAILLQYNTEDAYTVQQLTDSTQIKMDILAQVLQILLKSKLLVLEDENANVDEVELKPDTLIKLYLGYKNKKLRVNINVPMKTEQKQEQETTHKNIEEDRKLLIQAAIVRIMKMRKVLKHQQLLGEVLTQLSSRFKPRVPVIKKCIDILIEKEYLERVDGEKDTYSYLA
UniProt P19784, sequence (P19784 whole entry, looked up): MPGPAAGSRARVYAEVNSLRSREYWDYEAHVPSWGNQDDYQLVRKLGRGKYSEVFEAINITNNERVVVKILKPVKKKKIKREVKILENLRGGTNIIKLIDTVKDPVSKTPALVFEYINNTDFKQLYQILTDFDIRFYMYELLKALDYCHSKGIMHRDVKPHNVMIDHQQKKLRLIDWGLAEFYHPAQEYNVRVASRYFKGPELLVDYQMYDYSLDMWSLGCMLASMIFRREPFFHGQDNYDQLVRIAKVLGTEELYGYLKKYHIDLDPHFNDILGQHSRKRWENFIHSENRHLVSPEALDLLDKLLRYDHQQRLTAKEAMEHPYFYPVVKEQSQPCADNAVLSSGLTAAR
UniProt Q96DG6, sequence (Q96DG6 whole entry, looked up): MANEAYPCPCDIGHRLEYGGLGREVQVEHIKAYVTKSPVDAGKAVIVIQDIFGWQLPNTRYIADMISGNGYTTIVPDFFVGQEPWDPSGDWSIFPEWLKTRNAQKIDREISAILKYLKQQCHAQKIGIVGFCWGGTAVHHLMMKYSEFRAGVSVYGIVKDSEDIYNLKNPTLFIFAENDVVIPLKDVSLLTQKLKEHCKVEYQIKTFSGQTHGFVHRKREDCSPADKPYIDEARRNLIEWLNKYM
UniProt Q9NYP3, sequence (Q9NYP3 whole entry, looked up): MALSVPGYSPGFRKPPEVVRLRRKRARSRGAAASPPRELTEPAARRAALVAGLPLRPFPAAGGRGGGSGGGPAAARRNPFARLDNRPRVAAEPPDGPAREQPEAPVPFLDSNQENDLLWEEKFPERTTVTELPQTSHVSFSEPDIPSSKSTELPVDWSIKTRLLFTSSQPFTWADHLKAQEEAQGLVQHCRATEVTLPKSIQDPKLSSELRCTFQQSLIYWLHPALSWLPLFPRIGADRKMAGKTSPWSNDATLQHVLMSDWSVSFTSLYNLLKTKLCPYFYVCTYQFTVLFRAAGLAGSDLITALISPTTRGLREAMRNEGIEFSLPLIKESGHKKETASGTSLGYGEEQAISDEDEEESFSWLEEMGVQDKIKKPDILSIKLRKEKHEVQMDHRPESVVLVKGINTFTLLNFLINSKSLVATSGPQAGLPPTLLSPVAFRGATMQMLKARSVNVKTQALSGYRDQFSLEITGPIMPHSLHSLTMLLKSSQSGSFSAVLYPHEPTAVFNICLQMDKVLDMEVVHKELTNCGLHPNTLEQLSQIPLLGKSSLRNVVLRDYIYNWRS
UniProt Q6P3W2, sequence (Q6P3W2 whole entry, looked up): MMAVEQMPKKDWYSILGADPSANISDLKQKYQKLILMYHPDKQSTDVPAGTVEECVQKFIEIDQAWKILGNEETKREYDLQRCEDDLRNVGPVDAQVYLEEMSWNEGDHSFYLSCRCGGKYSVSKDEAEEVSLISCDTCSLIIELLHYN
UniProt P00374, sequence (P00374 whole entry, looked up): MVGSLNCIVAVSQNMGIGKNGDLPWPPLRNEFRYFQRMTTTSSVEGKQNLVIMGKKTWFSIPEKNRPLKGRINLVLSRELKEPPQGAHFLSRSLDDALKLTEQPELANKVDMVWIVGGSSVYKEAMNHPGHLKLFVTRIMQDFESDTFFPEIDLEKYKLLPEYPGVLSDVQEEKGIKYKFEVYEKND

Target	log2 fold change (nilotinib)	log2 fold change [1]	log2 fold change (dasatinib)	log2 fold change [2]	log2 fold change [3]	log2 fold change (quisinostat)	log2 fold change (tipifarnib)	log2 fold change [4]	log2 fold change [5]	log2 fold change [6]
CLIP1 isoform 2 (UniProt P30622)	0.055	-0.04	0.049	-0.073	-0.01	-0.049	0.015	-0.015	0.029	-0.059
DIAPH1 (UniProt O60610)	-0.003	-0.009	-0.019	-0.009	0.006	-0.006	-0.006	-0.006	0.002	0.008
CSNK1A1 (UniProt P48729)	-0.04	0.045	0.088	0.123	-0.039	-0.04	-0.019	0.197	0.018	-0.07
CSNK2A2 (UniProt P19784)	-0.031	0.195	-0.039	0.254	-0.004	0.001	-0.014	0.094	0.018	-0.003
CIB1 (UniProt Q99828)	-0.014	-0.016	0.022	0.045	0.008	0.004	0.002	-0.011	0.041	0
DES (UniProt P17661)	0.009	-0.04	-0.024	0.004	-0.057	-0.162	-0.008	0	0.041	0.034
CTPS1 (UniProt P17812)	0.009	-0.005	-0.058	0.011	0.026	-0.019	-0.015	0.028	0.002	-0.004
DNAAF5 (UniProt Q86Y56)	-0.015	0.004	-0.118	-0.024	0.007	-0.1	-0.002	0.073	0.006	0.024
CMTM3 (UniProt Q96MX0)	0.07	0.048	0.05	0.144	0.015	0.023	-0.111	-0.115	-0.055	-0.026
CUL1 (UniProt Q13616)	0.025	0.022	0.034	0.028	0.027	0.017	0.001	-0.021	-0.011	-0.004
CTPS2 (UniProt Q9NRF8)	-0.005	0.006	-0.035	-0.002	0.01	0.029	0.003	0.001	-0.003	0.012
CLUH (UniProt O75153)	0.009	0.075	-0.025	-0.007	0.002	-0.043	0.007	0.039	-0.006	0.004
CSNK1E (UniProt P49674)	-0.025	-0.008	0.053	0.091	-0.078	-0.075	-0.092	0.059	0.055	-0.06
CNP (UniProt P09543)	0.033	0.023	-0.047	-0.007	0.003	-0.028	-0.055	-0.009	-0.007	-0.009
CMBL (UniProt Q96DG6)	-0.029	0.054	0.155	0.006	-0.025	-0.047	-0.001	-0.027	-0.023	0.149
DNAJC24 (UniProt Q6P3W2)	0	-0.093	0.062	0.02	-0.039	-0.042	0.063	0.054	-0.041	-0.015
CSTB (UniProt P04080)	0.057	0.009	-0.017	0.079	-0.022	-0.206	-0.008	-0.004	-0.055	-0.005
DAZAP1 (UniProt Q96EP5)	-0.066	0.04	0.015	0.044	-0.016	0.118	-0.039	0.005	0.01	-0.008
DHFR (UniProt P00374)	0.023	-0.041	-0.091	0.019	0.073	-0.009	-0.012	0.039	-0.129	-0.04
CWC22 (UniProt Q9HCG8)	0.043	0.017	-0.015	0.002	0.02	0.015	0	0.011	0.023	-0.011
DDB2 (UniProt Q92466)	-0.027	-0.024	-0.033	-0.044	0.02	0.028	0.026	0.021	0.006	-0.003
DPM1 (UniProt O60762)	0.013	0.019	0.028	-0.014	0.044	0.057	0.03	0.038	0.019	-0.057
DONSON (UniProt Q9NYP3)	0.035	0.004	-0.031	0.066	-0.035	-0.051	-0.024	-0.003	-0.022	0.082
DOK1 (UniProt Q99704)	-0.019	0.05	0.014	-0.103	0.023	-0.032	0.048	0.07	-0.055	0.018
DENND6A (UniProt Q8IWF6)	0.012	-0.009	0.053	0.017	0.095	-0.084	-0.041	0.018	-0.032	-0.011
DLGAP5 (UniProt Q15398)	-0.013	0.029	-0.036	0	0.001	-0.033	0.001	0.011	0.006	0.007
CYP51A1 (UniProt Q16850)	0.124	-0.026	0.048	0.034	0.083	-0.021	0.664 (active)	-0.016	-0.009	-0.081
COQ9 (UniProt O75208)	0.021	0.03	-0.021	0	-0.007	0.036	-0.016	0	0.002	-0.018
CKM (UniProt P06732)	0.033	0	-0.056	0.062	-0.093	-0.175	-0.072	0.068	-0.025	0.007
CLIP1 isoform 1 (UniProt P30622)	-0.01	0.01	0.022	0.013	0.001	0.008	0.002	-0.004	-0.002	-0.002
